Data as given in PubChem BioAssay.
Several values for one entry are separate records, joined by “and”; a condition that tells them apart may be missing. Equal values may be shown once.

Experiment: growth inhibition of CRL1545 osteosarcoma cells, cell-based, cisplatin and BGB IC20 combos (AID 1671464);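 note: cells exposed to compound for 96 hours before readout; 0% = vehicle DMSO and 100% = high DMSO killing control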
Conditions: measured here: with cisplatin IC20 combination, at 0.5 µM, stronger effect = higher value

SMILES	inhibition
CCOC(=O)NCCCC(=O)NCCc1ccccc1	-18.2% and -11.8%
C[C@@]1(c2nc3c(C(N)=O)cccc3[nH]2)CCCN1	-21.8% and -61.5%
O=C(NCC1(c2nc(-c3ccccc3)cs2)CCOCC1)c1cccc(-c2noc(C(F)(F)F)n2)c1	-60.5% and -14.7%

Same assay, conditions: single agent, at 0.05 µM, stronger effect = higher value

SMILES	inhibition
CCOC(=O)NCCCC(=O)NCCc1ccccc1	-24.2% and 17.5%
C[C@@]1(c2nc3c(C(N)=O)cccc3[nH]2)CCCN1	-21.6% and -35.7%
O=C(NCC1(c2nc(-c3ccccc3)cs2)CCOCC1)c1cccc(-c2noc(C(F)(F)F)n2)c1	-48% and 14.2%

Same assay, conditions: single agent, at 5 µM, stronger effect = higher value

SMILES	inhibition
CCOC(=O)NCCCC(=O)NCCc1ccccc1	9.21% and -20.7%
C[C@@]1(c2nc3c(C(N)=O)cccc3[nH]2)CCCN1	11.5% and 14.2%
O=C(NCC1(c2nc(-c3ccccc3)cs2)CCOCC1)c1cccc(-c2noc(C(F)(F)F)n2)c1	36.5% and 43.7%
